Results: PubChem BioAssay AID818 (SRMLSC, 2007)
Screen size: about 140,000 compounds; about 2,100 (1.5%) were called active. The sample holds actives, similar compounds and a random draw of the others, so the mix is not that of the screen. Values without a mark were called inactive.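 The calls were made as follows: active = viability at or under a set limit, the compound median less 4 SD (cut at about 6% in these data); inactive = the rest.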

Assay: primary screen for growth suppressors in beta-catenin knockout HCT116 cells (colon tumor, human) (AID 818);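 also: 0% = Hyamine 1622 control at 20 µM and 100% = untreated cell control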
Conditions: CellTiter-Glo, 60 h, at 10 µM, stronger effect = lower value

Row | Structure (SMILES) | viability
1 | Oc1ccc(/C=N/NC2=NCCCCC2)c(O)c1 | 94.7%
2 | CCCc1nc(SCC(=O)Nc2ccc(S(=O)(=O)N(C)C)cc2)c2ccccc2n1 | 72.2%
3 | Cc1cccc(NC(=O)c2sc(-c3ccccc3)nc2-c2ccc([N+](=O)[O-])cc2)c1 | 80.5%
4 | O=C(Nc1ccccc1)/C(=C/c1ccc([N+](=O)[O-])cc1)NC(=O)c1ccccc1 | 87.1%
5 | CCOC(=O)/C(=C\c1ccc([N+](=O)[O-])cc1)C(=O)c1cc(C(C)=O)c(Nc2ccccc2)s1 | 1.71% (active)
6 | COCCn1c(SCC(=O)Nc2ccc3c(c2)CCC3)nc2ccccc2c1=O | 81.5%
7 | CC(=O)Nc1ccc(NC(=O)C(C)OC(=O)c2ccccc2C(=O)c2ccc(Cl)c([N+](=O)[O-])c2)cc1 (stereo unspecified) | 8.71%
8 | O=[N+]([O-])c1c(NCCO)cc(Sc2nc3ccccc3s2)c2nonc12 | 1.67% (active)
9 | O=C1CCCCC(=O)c2ccccc2N1 | 101%
10 | COc1ccc(C(=O)Nc2c(Cl)cc(Cl)cc2C(=O)N2CCC(C)CC2)cc1 | 77.2%
11 | CSc1nc(-c2ccccc2)nc(C(Cl)Cl)n1 | 3.63% (active)
12 | Cc1cc(NC(=O)CCC(=O)N(c2cccc(F)c2)C(C(=O)NC2CCCC2)c2ccncc2)no1 (stereo unspecified) | 94.3%
13 | CC1=C(C)CC(C(=O)NNC(=O)c2ccccc2O)C(C(=O)O)C1 (stereo unspecified) | 5.74% (active)
14 | COC(=O)Cc1ccc(NC(=S)NCc2ccc(Cl)cc2)cc1 | 84.8%
15 | CCCCOc1ccc(C(=O)NN2CCN(C)CC2)cc1 | 87.1%
16 | Cc1ccc(C(=O)Oc2coc(CSc3nnc(NC(=O)c4cccs4)s3)cc2=O)cc1C | 96.1%
17 | Cc1cccc(N2CCN(C(=O)c3cnn4c(C(F)F)cc(-c5ccccc5)nc34)CC2)c1C | 2.3% (active)
18 | COc1ccc(Cl)cc1-n1c(C)cc(C(=O)OCC(=O)N2CC(=O)Nc3ccccc32)c1C | 69.3%
19 | O=C(Nc1cccc2ccccc12)c1onc2c1CCCC2 | 1.26% (active)
20 | Cc1cc(C(C)(C)C)cc(C)c1N | 100%
21 | CSCCC(Nc1ccc(S(=O)(=O)N2CCOCC2)cc1[N+](=O)[O-])C(=O)OCC(=O)N(C(C)C)C(C)C (stereo unspecified) | 92.2%
22 | CCCn1nc(NS(=O)(=O)c2ccccc2)c2cc3cc(C)ccc3nc21 | 91.5%
23 | COc1ccc(-n2c(C)nc3c(cnn3-c3ccccc3)c2=O)cc1 | 29.9%

Row | Structure (SMILES) | viability
24 | CCOc1ccc(NC(=O)CCC(=O)n2nc(C)cc2C)cc1 | 96.2%
25 | COc1ccc(C2COC(=O)C2=N)c(NC(=O)c2ccccc2)c1 (stereo unspecified) | 79.1%
26 | COc1ccc(-c2cc(C(F)(F)F)nc(SCC(=O)Nc3ccc4c(c3)OCO4)n2)cc1OC | 91.6%
27 | CCCN1C(=O)C(Cc2nc3ccccc3c(=O)n2-c2ccccc2)c2cc(C)ccc21 (stereo unspecified) | 74.7%
28 | N#C/C(=C(/O)COC(=O)COc1ccc(Cl)cc1)c1nc2ccccc2[nH]1 | 5.63% (active)
29 | Cc1ccc(S(=O)(=O)NCCSc2ccccc2)cc1[N+](=O)[O-] | 104%
30 | CC(C)(C)SCCNC(=O)c1cccc([N+](=O)[O-])c1 | 97.8%
31 | CCC1C(=O)c2ccccc2N(C)C1=O (stereo unspecified) | 88.1%
32 | Cc1ccc(S(=O)(=O)c2ccc(Cl)cc2)cc1S(=O)(=O)NC(C(=O)O)C(C)C (stereo unspecified) | 97.6%
33 | CCN(CC)c1ccc(/C=N/Nc2nc(C)cc(C)n2)c(O)c1 | 5.53% (active)
34 | N#C/C(=C/c1ccc(N2CCCCC2)o1)C(=O)NCCc1c[nH]c2ccccc12 | 90.2%
35 | CCNc1nc(NC(C)C)nc(N2CC(=O)N(CC(=O)OCC)C2=N)n1 | 94.3%
36 | O=C(NCc1ccc2c(c1)OCO2)c1ccc2c(c1)C(=O)N(CC1CCCO1)C2=O (stereo unspecified) | 1.74% (active)
37 | Cc1cc(C)cc(C(=O)NC(=S)Nc2ccc3[nH]c(=O)[nH]c3c2)c1 | 95.8%
38 | CN1CCN(C(=O)/C(=C\c2cccs2)NC(=O)c2cccs2)CC1 | 90.3%
39 | Cc1cccc(-n2c(C)cc(/C=N\NC(=O)c3cccs3)c2C)c1 | 60.6%
40 | COc1cc(/C=N\NC(=O)CNC(=O)c2cccc([N+](=O)[O-])c2)ccc1O | 79%
41 | O=C(COc1ccc(/C=N/NC(=O)c2ccc(O)cc2)cc1)Nc1ccc([N+](=O)[O-])cc1 | 64.3%
42 | CC1=CC(C)(C)Nc2ccc(OC(=O)C(Cc3ccccc3)N3C(=O)C4CCCCC4C3=O)cc21 (stereo unspecified) | 44.7%
43 | C/C(=N\Nc1ccc([N+](=O)[O-])cc1)c1ccc(-n2nncc2C(C)(C)C)cc1 | 97.1%
44 | Cc1ccc(/C=N\n2c(-c3ccccc3)n[nH]c2=S)s1 | 94.7%
45 | O=C(/C=C/c1ccccc1)c1ccoc1 | 10.1%
46 | CCC(CC)C(=O)N1CC(=O)Nc2ccc(Br)cc2C1c1ccccc1 (stereo unspecified) | 80.3%

Row | Structure (SMILES) | viability
47 | Cc1cc(C)c2c(n1)sc1c(=O)n(-c3ccccc3)c(=O)[nH]c12 | 95.9%
48 | CCOc1ccc(C(=O)Nc2nccs2)cc1[N+](=O)[O-] | 94%
49 | Cc1cc2oc(=O)cc(CN3CCN(S(=O)(=O)c4cccs4)CC3)c2cc1C(C)C | 76.9%
50 | N=c1c2c(-c3ccccc3)c(-c3ccccc3)n(Cc3ccccc3)c2ncn1CCCO | 1.54% (active)
51 | CCOc1ccc(NC(=O)CN2CCN(CC(=O)Nc3ccc(OC)cc3)CC2)cc1 | 85.4%
52 | O=C(CSC(=S)N1CCOCC1)c1ccccc1 | 98.3%
53 | CCOc1ccc(C(=O)Nc2cccc(SC)c2)cc1 | 86.8%
54 | C/C(=N\N1CCN(Cc2ccc(C)cc2)CC1)c1ccco1 | 99.1%
55 | C/C(O)=C\c1nc(=O)c2c(C)cc(C)nc2n1-c1ccccc1 | 2.41% (active)
56 | CN(C)CCCn1c(N)c(C#N)c2nc(C#N)c(C#N)nc21 | 5.78% (active)
57 | O=C(c1c(Cl)nc2sccn12)N1CCCc2ccccc21 | 91.5%
58 | N=c1c2c(-c3ccccc3)c(-c3ccccc3)oc2ncn1Cc1ccco1 | 59.7%
59 | COc1ccc(C(CCN(Cc2ccc(OC)c(OC)c2)C(=O)CCl)c2ccccc2)cc1 (stereo unspecified) | 1.9% (active)
60 | O=C(COC(=O)/C=C/c1ccc(S(=O)(=O)N2CCCCCC2)cc1)NCc1ccccc1Cl | 106%
61 | CC1=C(C)CC(C(=O)NNC(=O)c2csc3c2CCC(C(C)(C)C)C3)C(C(=O)O)C1 (stereo unspecified) | 95.9%
62 | Cc1cc(NC(=O)/C=C/C(=O)N(c2ccccc2C)C(C(=O)NC2CCCC2)c2ccc(F)cc2)no1 (stereo unspecified) | 5.76% (active)
63 | CCN(CC)CCOc1ccc2c(c1)C(=NNC(=O)c1ccccn1)c1cc(OCCN(CC)CC)ccc1-2 | 0.37% (active)
64 | CCOc1ccc(NC(=O)CCC(=O)N/N=C/c2ccc([N+](=O)[O-])s2)cc1 | 5.45% (active)
65 | COc1cccc(/C=N/NC(=O)c2cccc([N+](=O)[O-])c2)c1OS(=O)(=O)c1ccc(C)cc1 | 80.7%
66 | CCOC(=O)c1ccccc1N1C(=O)C2Sc3[nH]c(=O)sc3C(/C=C/c3ccccc3)C2C1=O (stereo unspecified) | 91.4%
67 | Cc1ccc(C)c(NC(=O)CCC(=O)NNC(=O)c2cccs2)c1 | 96.8%
68 | C=CCc1cccc2cc(C(=O)OCC)c(=O)oc12 | 97.7%
69 | c1ccc2cc3c(NCCN4CCOCC4)ccnc3cc2c1 | 2.37% (active)

Row | Structure (SMILES) | viability
70 | NS(=O)(=O)c1cc(C(=O)NCCOc2ccccc2)c(Cl)cc1Cl | 78.4%
71 | CCn1c(SCc2ccc(C)cc2)nnc1-c1nn(-c2ccccc2)ccc1=O | 103%
72 | CCc1cccc(C)c1NC(=O)COC(=O)Cc1ccsc1 | 80.8%
73 | Cn1ncc2c(NNC(=O)Cc3cccc4ccccc34)ncnc21 | 86.8%
74 | COc1ccc(NC(=O)/C(Cl)=C(/Cl)S(=O)Cc2ccc(C)cc2)cn1 (stereo unspecified) | 0.98% (active)
75 | O=c1[nH]n(-c2cccc(Cl)c2)c2ncccc12 | 85.9%
76 | FC(F)Oc1ccccc1NC(=S)Nc1cccc(Cl)c1Cl | 94.2%
77 | CN(C)S(=O)(=O)c1cccc(C(=O)Nc2cccnc2)c1 | 97.9%
78 | Cc1cc(C)c(C#N)c(SCC(=O)NN2CC(=O)N(c3ccccc3F)CC2=O)n1 | 99.8%
79 | Nc1c(C(=O)NCc2ccccc2)nnn1Cc1cccc(Cl)c1 | 25.6%
80 | Cc1cc(C)cc(OCC(=O)Nc2nc3ccc([N+](=O)[O-])cc3s2)c1 | 109%
81 | CCc1nnc(NC(=O)/C=C/c2ccc(C)o2)s1 | 97.8%
82 | COC(=O)c1sccc1NC(=O)COc1ccc(Cl)cc1 | 68.7%
83 | O=C(/C(=C/c1cccc(Cl)c1)c1nc2ccccc2[nH]1)c1ccccc1 | 1.3% (active)
84 | COc1ccc(C/C(C)=N/NC(=O)c2ccncc2)cc1 | 91.1%
85 | CC(C)CCNC(=O)c1cccnc1Sc1ccccc1 | 96.4%
86 | Cc1nc(NCCN)c(C#N)c2c1COC(C)(C)C2 | 94.1%
87 | CCN(CC)S(=O)(=O)c1cccc(C(=O)Nc2ccccc2)c1 | 80.8%
88 | CCN1CN(Cc2ccccc2)CNC1=S | 94.5%
89 | CCOC(=O)c1cc2c(=O)n3ccccc3nc2n(CC(C)C)c1=NC(=O)c1c(-c2c(F)cccc2Cl)noc1C | 66.4%
90 | Cc1cccc(N2C(=O)SC(SC(=Nc3ccccc3)Nc3ccccc3)C2=O)c1 (stereo unspecified) | 82.6%
91 | CN(C)S(=O)(=O)c1ccc(N2CCCC2=O)c([N+](=O)[O-])c1 | 83%
